Inconclusive results are not listed. Active and inactive are the calls of the source. Calls follow the shape of the dose curve; as a rule, active = well fitted inhibition curve with a large enough effect; inconclusive = small, poorly fitted or top-dose-only effect; inactive = flat fitted curve, though single readings scatter.
Target: Calcium and integrin-binding protein 1 (Homo sapiens) (UniProt Q99828)
Test: Primary qHTS for Identification of Calcium Integrin Binding Protein 1 (CIB1) Competitor (AID 1508620);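 also: GST tagged CIB1 binding a fluorescein labelled alphaIIb integrin peptide tracer; top concentration of the series differs between compounds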
Conditions: CIB1-GST / FITC-alphaIIb peptide fluorescence polarization; series mostly up to 114 µM; activity change, negative = inhibition: at the top concentration
Procedure, shortened: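 CIB1-GST (1 uM final) and compound incubated 15 min at room temperature before adding FITC-alphaIIb peptide tracer (100 nM final). Competition for binding read by fluorescence polarization (ex 480, em 540) after another 15 min at room temperature.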
% is scaled to controls: 0 for no effect and ±100 for the full control effect.

Sequence of Calcium and integrin-binding protein 1 (Homo sapiens) (Q99828 whole entry, looked up): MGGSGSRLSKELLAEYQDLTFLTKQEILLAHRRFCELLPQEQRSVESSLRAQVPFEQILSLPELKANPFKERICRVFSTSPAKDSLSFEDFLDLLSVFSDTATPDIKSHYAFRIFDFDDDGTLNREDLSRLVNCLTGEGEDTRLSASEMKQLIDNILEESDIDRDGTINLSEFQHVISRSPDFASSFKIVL

Compound	activity change, negative = inhibition	Potency
Cc1cc(N[S+](=O)([O-])c2ccc3c(c2)CCC(=O)N3C)ccc1F	-2.74% (inactive)	–
N#Cc1nc(Nc2ccccc2)nc(NC2CCCC2)n1	-2.22% (inactive)	–
Cc1ccc(OCCn2c(CCNC(=O)c3ccc(C(F)(F)F)cc3)nc3ccccc32)cc1	-1.97% (inactive)	–
Cn1nnnc1Sc1ncnc2scc(-c3ccccc3F)c12	2.65% (inactive)	–
COc1ccc(C2Nc3ccccc3C(=O)N2Cc2cccc(C(F)(F)F)c2)cc1COc1ccc(NC(C)=O)cc1 (stereo not given)	3.71% (inactive)	–
O=[S+]([O-])(c1ccc2c(c1)OCCO2)N1CCN([S+](=O)([O-])c2c(O)cc(F)cc2F)CC1	0.118% (inactive)	–
Nc1ccc2c(c1)C(=O)NS2(=O)=O	1.28% (inactive)	–
COc1cccc(C2c3c(ncn(-c4ccccc4)c3=N)Oc3ccc4ccccc4c32)c1 (stereo not given)	–	inactive
Cc1nc(C2=NC(c3ccccc3Cl)C3=C(CCCC3=O)N2)cs1 (stereo not given)	-11.2% (inactive)	–
O=c1c2ccccc2nc2sc(Nc3ccc4c(c3)OCO4)nn12	-13.8% (inactive)	–
O=C(/C=C/c1ccc(C(F)(F)F)cc1)Nc1cccc([S+](=O)([O-])Nc2ccccc2F)c1	-4.32% (inactive)	–
CC(=O)NC(c1ccco1)c1cc(Cl)c2ccc(Cl)nc2c1O (stereo not given)	-16.3% (inactive)	–
c1nc(N2CCOCC2)c2cc(-c3ccc4c(c3)OCO4)ccc2n1	-2.44% (inactive)	–
O=C(O)c1ccc(-n2cccc2/C=C2\SC(=O)N(Cc3ccc(F)cc3)C2=O)cc1	5.21% (inactive)	–
O=C(Nc1nnc(-c2ccncc2)s1)NC12CC3CC(CC(C3)C1)C2	9.63% (inactive)	–
O=C(CN1C(=O)N/C(=C\c2cccn2-c2cccc(C(=O)O)c2)C1=O)Nc1cccc(F)c1	-9% (inactive)	–
O=C(Cc1nnc(-c2cc3ccccc3[nH]2)s1)Nc1cc(C(F)(F)F)ccc1Cl	–	inactive
CCOC(=O)C1CCN(C(=O)C2(NC(=O)Nc3ccccc3Cl)CCCCC2)CC1	1.89% (inactive)	–
Cc1ccc(CNc2ncc(N3CCCCC3)cn2)cc1	-3.02% (inactive)	–
Cc1ccnc(NC(=S)N2CCN(c3ccc4ccccc4n3)CC2)c1	-20.8% (inactive)	–

Compound	activity change, negative = inhibition	Potency
Cc1c(C(=O)NCC2CCCO2)[nH]c2c1C(=O)CCC2 (stereo not given)	-6.62% (inactive)	–
O=C(OCC#CCSc1nnc(-c2cccc3ccccc23)o1)c1ccncc1	0.615% (inactive)	–
Cn1nnnc1Sc1ncnc2scc(-c3ccc(C(F)(F)F)cc3)c12	1.66% (inactive)	–
COc1ccc(NS(=O)(=O)c2ccc3c(c2)CCC(=O)N3)cc1	7.41% (inactive)	–
CC(=O)NC(c1cc(Cl)c2cccnc2c1O)C1CC1 (stereo not given)	-18.6% (inactive)	–
Cc1ccc(NS(=O)(=O)c2ccc3c(c2)NC(=O)CO3)cc1C	5.69% (inactive)	–
Cc1cc2c(s1)c1cnn(Cc3cc(F)c(F)cc3F)c(=O)c1n2C	4.26% (inactive)	–
Cn1nnnc1Sc1ncnc2scc(-c3ccccc3Cl)c12	-0.191% (inactive)	–
O=[S+]([O-])(c1ccc2c(c1)OCCO2)N1CCN([S+](=O)([O-])c2ccc(F)cc2Br)CC1	-1% (inactive)	–
CCN(Cc1ccccc1)c1ccc(Br)cn1	-1.61% (inactive)	–
CC(C)(C)N[S+](=O)([O-])c1cccc(-c2nnc(SCc3ccc(C(=O)O)cc3)n2-c2ccc(F)cc2)c1	1.44% (inactive)	–
CC(=O)Nc1sc2c(c1-c1cc3ccccc3s1)CCNC2	14.6% (inactive)	–
Cc1cccc(CNc2ccnc(-c3ccc(F)cc3F)n2)c1	-1.52% (inactive)	–
O=C(/C=C/c1ccccc1Br)NCCc1nc2ccccc2[nH]1	-0.875% (inactive)	–
Cc1ccc(-c2no[n+]([O-])c2C#N)cc1	-1.59% (inactive)	–
c1coc(-c2ccc3ncnc(NCc4cccs4)c3c2)c1	-14.8% (inactive)	–
COc1ccc(OC)c(C2=Nn3c(nnc3-c3cc(OC)ccc3OC)SC2)c1	2.38% (inactive)	–
COc1ccc(CN(Cc2ccccc2)C(=O)c2ccccc2O)cc1COc1ccc(NC(C)=O)cc1	4.37% (inactive)	–
FC(F)(F)c1ccccc1-c1nc(NCc2ccc(C3CCCCC3)cc2)c2ccccc2n1	5.01% (inactive)	–
NCCCCNc1ncnc2ccc(-c3ccc4c(c3)OCO4)cc12	-3.47% (inactive)	–
